Assay outcomes (PubChem BioAssay)
Only some compounds are listed: those with a hit (about 11% of all), similar ones and a draw of the others.
VP16 counter – VP16 counterscreen qHTS for inhibitors of ROR gamma transcriptional activity. 3.5% of 310,000 active. AID 2546, 2010. Drosophila S2 Gal4-VP16 UAS-luciferase, luminescence, 20 h. Potency, µM (series often up to 53.6 µM), without a hit: at the top dose activity, negative = inhibition, hits mostly inhibitors;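 note: Gal4-VP16 expression switched on by copper sulfate through the metallothionein promoter; potency is the fitted concentration of half-maximal effect; % is set by controls: 0 for no effect and ±100 for the full control effect; nearly all actives have a fitted effect of over 50% in size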
IL1B secr inh – qHTS for Inhibitors of Inflammasome Signaling: IL-1-beta AlphaLISA Primary Screen | 4.7% of 360,000 active | AID 743279, 2014 | activity change, % at 57.5 µM | THP-1 LPS/ATP IL-1B secretion, AlphaLISA, 16 h; hits give low values; in the data active = activity change below about -50%; inconclusive = mostly about -30% to -49%; note: % is set by controls: 0 for no effect and ±100 for the full control effect
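THP-1 cells pretreated 1 hr with compounds (up to 57.5 uM final), then stimulated with LPS (250 ng/mL final) plus ATP (1.25 mM final); secreted IL-1B measured by AlphaLISA after 16 hr, decreased signal indicating inhibition.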
SW480 rereplic – A quantitative high throughput screen for small molecules that induce DNA re-replication in SW480 colon adenocarcinoma cells | Potency, µM (highest dose often 46.1 µM), for inactives: at the highest dose re-replication activation, hits mostly activators | SW480 DNA re-replication, Hoechst DNA content imaging, 48 h | 1.8% of 340,000 active; note: potency is the fitted concentration of half-maximal effect; % of control where 0% means no effect; nearly all actives have a fitted effect of over 55% in size
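Hoechst fluorescence of nuclei (405 nm excitation, 500-530 nm emission) measured by plate-scanning imager after 48 hr compound exposure at 37 C; re-replication scored as increased number of nuclei with elevated intensity.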
MCF10A rerep – A quantitative high throughput screen for small molecules that induce DNA re-replication in MCF 10a normal breast cells | MCF 10A DNA re-replication, Hoechst nuclear intensity, 48 h | Potency, µM (highest dose often 46.1 µM), for the others: top-dose activity, positive = re-replication, actives largely listed as activators | 2.9% of 350,000 active; note: potency is the fitted concentration of half-maximal effect; % of control where 0% means no effect; nearly all actives have a fitted effect of over 50% in size
RORg inh – qHTS for inhibitors of ROR gamma transcriptional activity | Nuclear receptor ROR-gamma (Mus musculus), P51450 | Drosophila S2 Gal4-RORgamma UAS-luciferase reporter, 20 h | Potency, µM (highest dose often 53.6 µM), without a hit: at the top dose activity change, negative = inhibition, hits mostly inhibitors | 5.4% of 310,000 active; note: potency is the fitted concentration of half-maximal effect; % is set by controls: 0 for no effect and ±100 for the full control effect; nearly all actives have a fitted effect of over 60% in size
Target sequence (P51450 whole entry, looked up, the tested form may be a part): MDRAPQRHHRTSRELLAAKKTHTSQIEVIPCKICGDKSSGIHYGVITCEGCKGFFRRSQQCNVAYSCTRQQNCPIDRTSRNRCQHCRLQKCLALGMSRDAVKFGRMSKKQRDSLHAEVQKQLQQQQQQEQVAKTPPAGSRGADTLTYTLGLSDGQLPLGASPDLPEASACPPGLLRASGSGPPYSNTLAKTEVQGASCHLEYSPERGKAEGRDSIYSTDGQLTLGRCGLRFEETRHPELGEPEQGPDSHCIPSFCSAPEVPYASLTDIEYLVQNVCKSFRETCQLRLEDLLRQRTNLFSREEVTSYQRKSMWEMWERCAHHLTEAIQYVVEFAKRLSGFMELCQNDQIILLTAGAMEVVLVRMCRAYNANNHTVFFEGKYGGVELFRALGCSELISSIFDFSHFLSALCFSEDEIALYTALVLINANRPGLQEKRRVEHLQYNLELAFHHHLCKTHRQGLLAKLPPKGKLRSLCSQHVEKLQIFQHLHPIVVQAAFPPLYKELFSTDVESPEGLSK
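Stably transfected Drosophila Schneider cells are the test system, with ROR gamma fused to Gal4 and luciferase under UAS control; luminescence is read after 20 hr of 700 uM copper sulfate induction at ambient temperature.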
* marks the source's active call; other numbers are inactive results; ? = inconclusive; nt = no result given; [ ] = remark or other dose. Unless noted, calls come from the whole dose curve; as a rule, active = well fitted curve in the direction sought with a large enough effect; inconclusive = small, poorly fitted or top-dose-only effect, or another doubt; inactive = no such curve, though single readings can be large; an effect the other way counts as inactive or inconclusive.

SMILES	VP16 counter	IL1B secr inh	SW480 rereplic	MCF10A rerep	RORg inh
O=C1Nc2ccccc2C(=O)N(C2CCCC2)C1C(=O)NC1CC1 (stereo not given)	nt	-5.9	nt	nt	nt
COc1ccc(-c2nnc(Nc3nc4c(OC)cccc4s3)o2)c(OC)c1	?	-3.3	0.4%	4.7%	1.58µM*
O=C(NCc1ccco1)/C(=C/c1ccco1)NC(=O)c1ccco1	0.8%	0.7	7.6%	6.6%	-16.0%
O=C(O)c1cccc(N2C(=O)c3cccc4c(Cl)ccc(c34)C2=O)c1	-10.9%	-52.0*	?	20.6µM*	7.7%
O=C(c1csnn1)N1CCC2(CC1)CCN(c1ncccn1)CC2	3.7%	nt	nt	nt	6.5%
Cc1cccc(C)c1NC(=O)CN(C)C(=O)c1cccc(S(=O)(=O)N2CCN(c3ccccc3)CC2)c1	nt	-11.1	7.2%	-0.2%	nt
COc1ccc(C(CCNCc2ccc(OC(C)C)cc2)c2ccccc2OC)cc1 (stereo not given)	?	-88.8*	?	?	?
O=C(O)C(Oc1ccc2ccc(=O)oc2c1)c1ccccc1 (stereo not given)	0.9%	nt	nt	nt	8.3%
COc1ccc(N2CCC(CNC(=S)Nc3cc(C)ccc3C)C2)cc1 (stereo not given)	10µM*	0.0	-31.4%	2.1%	1.78µM*
NC(=O)c1ccccc1OCC(=O)N1CCCC1c1ccc2c(c1)OCCCO2 (stereo not given)	nt	10.3	?	3.1%	nt
Cc1oc(=O)c(NC(=O)c2ccc(Cl)cc2)cc1C(=O)c1ccccc1	-12.5%	-23.2	?	8.2µM*	16.3%
CCOc1ccc(NS(=O)(=O)c2ccc(OCC)c3ncccc23)cc1	?	29.4	20.6µM*	?	?
COc1ccc(N2C(=O)C3C(C2=O)C(C(=O)c2ccc(Cl)cc2)N2CCCC32)cc1 (stereo not given)	?	nt	8.2µM*	14.6µM*	?
O=C(NCCCN1CCOCC1)c1cc(-c2ccc(F)cc2)nc2ccccc12	nt	-27.3	-24.3%	-4.9%	nt
CCOC(=O)CNS(=O)(=O)c1ccc(F)cc1Br	0.2%	nt	nt	nt	11.1%
COC(=O)c1c(-c2ccc(N(C)C)cc2)sc2ccc(OC)cc12	nt	38.7	14.6µM*	?	nt
CCOC(=O)N1CCN(C(=O)c2ccc3c(Cl)c4c(nc3c2)CCCC4)CC1	8.6%	-50.8*	0.4%	?	-5.1%
CC(C)CO/N=C1/C[C@@H](O)[C@@H](O)[C@@H]2[C@@H]3C(=O)N([C@@H](C)c4ccccc4)C(=O)[C@H]3CC[C@@H]12	-2.8%[10 µM]	nt	nt	nt	20.1%[10 µM]
COc1ccc(-c2cccc3c2NC(=O)C3=O)cc1OC	nt	37.5	16.7%	19.7%	nt
Cc1ccc(C)c(NC(=O)c2ccc3ccccc3n2)c1	1.5%	26.0	6.1%	6.0%	7.1%
O=C(CCc1ccccc1)Nc1ccncc1	-13.5%	0.2	4.0%	1.4%	26.9%
C#CCn1cc(/C=N/Nc2nc3ccccc3[nH]2)c2ccccc21	?	-92.4*	?	?	15.8µM*
N#CC1=C(N)Oc2c(O)cc3ccccc3c2C1c1ccsc1 (stereo not given)	?	-86.3*	?	?	?
CC(=O)Nc1cc(-c2ccc(C(=O)NC3CC3)cc2)cn2c(-c3ccc(F)c(Cl)c3)cnc12	nt	-12.4	nt	nt	nt
O=C(NC(=S)NC1CCS(=O)(=O)C1)c1ccccc1 (stereo not given)	-9.0%	-15.2	-0.1%	-4.8%	17.4%
SMILES	VP16 counter	IL1B secr inh	SW480 rereplic	MCF10A rerep	RORg inh
C(=NN=C1c2ccccc2-c2ccccc21)c1c[nH]c2ccccc12	nt	-102.7*	9.2%	?	nt
COc1ccc(NC(=S)Nc2ccc(S(=O)(=O)N3CCCCC3)cc2)cc1	nt	-20.9	nt	nt	nt
O=C(NC(=S)Nc1ccc(Br)cn1)c1cccnc1	3.8%	54.2	0.2%	-3.1%	34.1%
COc1ccc(-n2cc(-c3ccccc3)c3c(NN4CCOCC4)ncnc32)cc1	?	-85.4*	2.9%	?	4.47µM*
O=C(N/N=C/c1c[nH]c2ccccc12)c1ccccc1Cl	29.6%	19.6	-3.1%	-0.6%	4.2%
COc1ccc(NC2=Nc3cccc4cccc2c34)cc1	?	-7.6	1.7%	7.3%	12.6µM*
Cn1cccc1/C=N/n1c(-c2ccc(Cl)cc2)n[nH]c1=S	?	18.8	-2.4%	?	2.51µM*
CCN(CC)CCCNC(=O)CSc1c2c(nc3cc(Cl)ccc13)CCCC2	-11.0%	0.0	?	117.2%	11.2%
COC(=O)C1=C(C)N(Cc2ccccc2)[C@]23O[C@](C(=O)OC)(C(=O)N2C1c1ccccc1)C1C(=O)N(C)C(=O)C13 (stereo not given in full)	-0.2%[10 µM]	nt	nt	nt	1.8%[10 µM]
CC(=O)NCCNc1nc2cc(-c3ccccc3CO)sc2c(=O)n1C	nt	0.0	nt	nt	nt
CCCCC(=O)NC(=S)Nc1ccccc1C(=O)Nc1ccccc1	-0.5%	-10.9	2.7%	2.2%	-28.5%
CCN1C(=O)/C(=C/c2ccc(OCc3ccc(C(=O)O)cc3)c(Cl)c2)NC1=S	-8.7%	-10.5	-5.8%	?	2.3%
CCOC(=O)c1c(N)sc(C(N)=O)c1C	-2.7%	2.3	-15.9%	0.7%	11.7%
COc1ccc(C(C(=O)Nc2ccc(F)cc2)N(C(=O)Cn2nnc3ccccc32)C2CC2)cc1 (stereo not given)	-24.0%	-71.7*	5.9%	-2.4%	35.2%
O=C1c2ccc3c4c(ccc(c24)C(=O)N1c1cccc(O)c1)CC3	-2.6%	-3.2	10.1%	1.5%	2.7%
O=C(c1[nH]ncc1-c1cccc(Br)c1)C1CO1 (stereo not given)	?	-96.2*	?	?	?
CC(CCC(=O)O)C1CCC2C3CC[C@H]4CC(O)CC[C@@]4(C)C3C=C[C@]12C (stereo not given in full)	-26.3%	nt	nt	nt	-36.7%
COc1ccc(-c2nnc(Nc3nc4c(OC)cccc4s3)o2)cc1	12.6µM*	103.9	?	?	11.2µM*
O=C(NCc1cccc(C(F)(F)F)c1)c1csc(COCCO)n1	nt	12.5	nt	nt	nt
CC(C)[C@@H](CC(=O)N[C@@H]1CCCC[C@H]1C(=O)N[C@H](CC(=O)N[C@@H](CCC(=O)O)CC(=O)O)Cc1ccccc1)NC(=O)C[C@H](Cc1c[nH]c2ccccc12)NC(=O)[C@@H]1CCCC[C@H]1N	-3.5%	nt	nt	nt	-4.6%
Cc1ccccc1C(=O)N1CCN(c2ccc(NC(=O)c3ccc([N+](=O)[O-])o3)cc2)CC1	?	-94.6*	1.64µM*	?	-28.1%
